Reference: PubChem BioAssay AID1259343 (VanderVen Lab, College of Veterinary Medicine, Cornell …, 2017)
Among all 6,200 compounds or so, about 2,900 (47%) were called active. The set was probably picked from earlier hits. The list shows a part of the results. Values without a mark were called inactive. No stated cut-off is given here; in the data, active means inhibition above about 50%; inactive means the rest.

Test: Mycobacterium tuberculosis growth inhibition, primary screen (AID 1259343)
Conditions: inhibition: at 10 µM, hits give high values; outcome: 10 uM
With Cc1ccc(C(O)c2ncc(-c3cccc(F)c3)[nH]2)cc1 (stereo not drawn) the inhibition was 11.8%.
With Cc1ccc(OCC(O)Cn2c(C)nc3sc4c(c3c2=O)CCC4)cc1 (stereo not drawn) the inhibition was 64.5% (active).
Nc1ccc(Oc2ccc(N)cc2)cc1 gave an inhibition of -13.3%.
For CCCc1nc2sc3c(NCCN(C)C)ncnc3c2c2c1CCCC2, the inhibition was -36.3%.
In the case of Cc1nc(N)sc1N=Nc1cc(C(F)(F)F)ccc1Cl, the inhibition is reported as 18.3%.
With O=S(=O)(Nc1ccc(Br)cc1Br)c1ccc(Cl)s1 the inhibition was 86.1% (active).
With N#CC(=Cc1ccc(Sc2ccccc2)o1)C(=O)NC1CCCCC1 the inhibition was 92.9% (active).
For Cc1ccc2nc(-c3ccc(NS(C)(=O)=O)cc3)sc2c1, the inhibition was 29.5%.
Work on C=Cc1ccc(Cn2c(C)c(C(=O)Nc3ccc(OC)c(OC)c3)sc2=O)cc1 yielded an inhibition of -5.14%.
Compound CC(Nc1nc(-c2cccs2)nc2cc(Cl)ccc12)c1ccccc1 (stereo not drawn) has an inhibition of 3.37%.
For O=C(C=Cc1ccc([N+](=O)[O-])cc1)c1ccc(F)cc1, the inhibition was 25.8%.
In the case of Cc1cc(=O)[nH]c(-n2nc(C)cc2N)n1, the inhibition is reported as 101% (active).
For Cc1ccc(Cn2ncc3cc(Br)cnc32)cc1, the inhibition was 97% (active).
In the case of c1ccc(CNc2nc(-c3ccccc3)nc3ccccc23)cc1, the inhibition is reported as -8.46%.
For C(=NN1CCOCC1)c1cn(-c2ccccc2)nc1-c1cc2ccccc2o1, the inhibition was 88.6% (active).
In the case of O=[N+]([O-])c1ccc(C=NC2=NN(c3cccc(C(F)(F)F)c3)CC2)o1, the inhibition is reported as 87.8% (active).
In the case of CN(C(=O)c1ccccc1)c1nnc(C23CC4CC(CC(C4)C2)C3)s1, the inhibition is reported as 70% (active).
Compound Cc1cccc(CN(CCN2CCOCC2)Cc2ccc(C(O)(c3cccc(F)c3)c3cccc(F)c3)o2)c1 has an inhibition of 17.9%.
Compound O=C(/C=C/c1cc(C(F)(F)F)ccc1Cl)NCc1ccon1 has an inhibition of -0.62%.
CN(Sc1ccccc1[N+](=O)[O-])c1ccccc1 gave an inhibition of 30.9%.
With COc1ccc(CCC(=O)NNc2cccc(Cl)c2)cc1Br the inhibition was 98.9% (active).
Work on CC(=O)Oc1ccc2c(=O)c(-c3ccc4c(c3)OCCO4)c(C)oc2c1OC(C)=O yielded an inhibition of 26.1%.
In the case of O=C(O)c1sc(Br)c(I)c1I, the inhibition is reported as 7.67%.
With CC(NC(=O)COc1ccccc1)c1ccccc1Cl (stereo not drawn) the inhibition was 85.4% (active).
In the case of NCC(=O)Nc1ccc(-n2nc(C(F)(F)F)cc2-c2ccc3c(ccc4ccccc43)c2)cc1, the inhibition is reported as 73.5% (active).
With c1ccc(OCCSc2nnc3sc4ccccc4n23)cc1 the inhibition was 40.3%.
Compound COc1ccc(COc2ccc(N(C)C(N)=O)cc2)c(Cl)c1 has an inhibition of 15.9%.
With Cc1ccc(OCc2cc(C(=O)NCc3nc4ccccc4s3)no2)cc1C the inhibition was 92.1% (active).
Work on CCOc1c(Br)cc(C=CC(=O)c2ccc(OC)cc2)cc1OC yielded an inhibition of 14.3%.
In the case of CCN(CC)CCNc1nc(C23CC4CC(CC(C4)C2)C3)cs1, the inhibition is reported as 55.4% (active).
In the case of Oc1c(Cl)cc(Cl)cc1C=NNc1nc2ccccc2s1, the inhibition is reported as 101% (active).
For COC(=O)c1nnn(-c2ccc(C)c(C)c2)c1C(=O)OC, the inhibition was 82.4% (active).
In the case of C=CCSc1nnc(Nc2ccc(Oc3ccccc3)cc2)s1, the inhibition is reported as “inactive”.
Compound CC(C)(C)C(=O)NCCc1cn(-c2ccccc2)c2ccccc12 has an inhibition of 42.6%.
With CC(C)NC(=S)NN=Cc1c(F)c(F)c(F)c(F)c1F the inhibition was 82.9% (active).
In the case of CC(C)(C)C1CCC(CN2CC(O)C(N3CCCC3)C2)CC1 (stereo not drawn), the inhibition is reported as 41.1%.
In the case of O=C(O)CC1SC(=NN=C2c3ccccc3-c3ccccc32)NC1=O (stereo not drawn), the inhibition is reported as 24.2%.
For CCc1ccc(C2C=C(c3ccc(F)cc3)Nc3nnnn32)cc1 (stereo not drawn), the inhibition was 80.2% (active).
For FC(F)(F)c1ccc(N2CCN(C(=S)NC3CC3)CC2)nc1, the inhibition was -12.1%.
For CSc1ccccc1NC(CNS(=O)(=O)c1ccccc1)c1ccccc1 (stereo not drawn), the inhibition was -10.3%.
With COc1ccccc1OCCCOc1ccccc1F the inhibition was 80% (active).
For O=C(CCc1ccc(O)cc1)c1c(O)cc(O)cc1O, the inhibition was 93.3% (active).
In the case of CCOc1ccc(N=C(Nc2ccc(OCC)cc2)SC)cc1, the inhibition is reported as -1.39%.
Work on O=S(=O)(Nc1ccc(Br)cc1F)c1cccs1 yielded an inhibition of 31.8%.
Work on CCc1ccc(OCc2ccccc2C(=O)Nc2ccc3nc(C)cc(N)c3c2)cc1 yielded an inhibition of 33.8%.
In the case of CN(Cc1cnc2ccccn12)C(=O)c1cc(COc2cncc(Cl)c2)on1, the inhibition is reported as 62.9% (active).
For Cc1ccn2cc(C(=O)Nc3nc4ccccc4s3)nc2c1, the inhibition was 50.8% (active).
For Cc1cccc(Nc2nnc(-c3ccncc3)o2)c1, the inhibition was -7.46%.
In the case of COc1cccc(CN2CCC(C(=O)Nc3ccc(Oc4ccccc4F)cc3)CC2)c1, the inhibition is reported as 62.3% (active).
With COc1ccc(O)c(C=Nn2c(C)csc2=NC(C)C)c1 the inhibition was 34%.
In the case of Cc1cc(CC(=O)NC2CC2c2ccc(Br)cc2)no1 (stereo not drawn), the inhibition is reported as 13.2%.
In the case of CC(=O)Nc1ccc(OC/C=C/c2ccccc2)cc1, the inhibition is reported as 87.3% (active).
With CS(=O)c1nncn1CC#Cc1ccc(C(F)(F)F)cc1 (stereo not drawn) the inhibition was 37%.
With CSc1ncc(CN2CCCC(C(=O)c3ccc(Oc4ccccc4)cc3)C2)cn1 (stereo not drawn) the inhibition was 92.1% (active).
For CC(=O)c1cccc(CN2CCC(C(=O)Nc3ccc(Oc4ccccc4F)cc3)CC2)c1, the inhibition was “inactive”.
In the case of Fc1cccc(Cl)c1C1Nc2cccc3cccc(c23)N1, the inhibition is reported as -12.9%.
For COc1ccc(Nc2ncnc3c2cnn3Cc2ccc(C)cc2)cc1, the inhibition was 23.5%.
With COc1cc(NC(=O)C(C)Oc2ccc(F)c(F)c2)cc(OC)c1 (stereo not drawn) the inhibition was 34.5%.
For Cc1nc(C2(NC(=O)c3ccc4c(c3)OCCCO4)CCCCC2)no1, the inhibition was 5.32%.
In the case of Cc1ccc(NC(=O)c2ncoc2C(C)C)cc1Br, the inhibition is reported as 40.1%.
In the case of O=C(Nc1ccc(Oc2ccc(Cl)cc2)c(Cl)c1)c1cc(I)cc(I)c1O, the inhibition is reported as 101% (active).
Compound CN(C)C=NC1=NN(c2ccccc2)CC1 has an inhibition of -0.55%.
With CN(Cc1nc(COc2ccccc2)no1)CC1Cc2ccccc2O1 (stereo not drawn) the inhibition was 53.6% (active).
Work on COc1cccc(-c2ccnc3[nH]n(-c4ccccc4)c(=O)c23)c1 yielded an inhibition of 46.4%.
COc1ccc(OCC(=O)Nc2cc(C3CC3)nn2-c2nc(C)cc(=O)[nH]2)cc1 showed an inhibition of -5.9%.
In the case of Cc1ccc(-c2nnc(SCc3c(C)noc3C)o2)cc1, the inhibition is reported as 79% (active).
In the case of CC(C)c1nc(CCNC(=O)C2CC2c2cccc(O)c2)cs1 (stereo not drawn), the inhibition is reported as 39.2%.
In the case of O=C(COc1ccccc1)N1CCc2ccc(O)cc2C1, the inhibition is reported as 68.5% (active).
For Cc1ccc(C)c(OCc2n[nH]c(=S)o2)c1, the inhibition was 21.7%.
In the case of COC(=O)NNC(=S)NC(=O)C12CC3CC(CC(C3)C1)C2, the inhibition is reported as 97.8% (active).
In the case of Clc1cccc(C2C=C(c3ccc(-c4ccccc4)cc3)Nc3nnnn32)c1Cl (stereo not drawn), the inhibition is reported as 93.5% (active).
With Cc1cc(=O)[nH]c(-n2nc(C)cc2NC(=O)C2CCCC2)n1 the inhibition was 98.1% (active).
In the case of C(#Cc1ccccc1)CN1CCN(C/C=C/c2ccccc2)CC1, the inhibition is reported as 80.2% (active).
